Bioassay records deposited in PubChem BioAssay by National Center for Advancing Translational Sciences (NCATS).
DT40 TDP1 CPT – DT40-hTDP1 cell growth loss with CPT; chicken DT40 Tdp1-/-;hTDP1 cells + 20 nM CPT, ATP luminescence, 48 h; Potency, µM (top dose mostly 46.2 µM), hits mostly inhibitors; hit rate 12% among 420,000; AID 686979; also: nearly all actives have a fitted effect of over 55% in size
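Chicken DT40 Tdp1-/- cells stably complemented with human TDP1 were seeded at 400 cells/well in medium containing 20 nM camptothecin, exposed to pin-transferred compounds, and grown at 37 °C for at least 48 hr. Viability was read as ATP luminescence.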
TDP1 inh – inhibitors of human tyrosyl-DNA phosphodiesterase TDP1 | Potency, µM (top dose mostly 130 µM), most hits filed as inhibitors | Q9NUW8 | recombinant TDP1, AlphaScreen DNA substrate cleavage | AID 485290 | hit rate 0.28% among 350,000; also: nearly all actives have a fitted effect of over 40% in size
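AlphaScreen read-out: signal falls as enzyme removes the 3' tyrosine-FITC from a 5'-biotinylated DNA oligo (15 nM, 5 min, RT). Enzyme was E. coli-made recombinant Tdp1 at 1 nM, exposed to compound for 15 min beforehand; beads 10 ug/ml, 10 min.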
ClpP mod – qHTS Assay for Activators of ClpP; purified B. subtilis ClpP, FRET peptide cleavage, 20 min; Potency, µM (doses to about 57.5 µM); hit rate 1.9% among 340,000; active = well fitted falling curve with a large enough effect; inconclusive = small, poorly fitted or top-dose-only effect; inactive = no such curve, though single readings can be large or run the other way; also: the source files actives as falling curves though it sought activators and does not explain the sign; nearly all actives have a fitted effect of over 65% in size
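ClpP 10 microg/mL final, pH 8 Tris/KCl buffer with BSA, glycerol, Tween-20; compound pinned in; FRET-FV substrate; RT 20 min; Ex320/Em430; ΔFRET vs ADEP 5.8 microM, DMSO, no enzyme.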
TDP1 cell noCPT – qHTS for Inhibitors of human tyrosyl-DNA phosphodiesterase 1 (TDP1): qHTS in cells in absence of CPT; hit rate 15% among 420,000; Potency, µM (doses to about 46.2 µM), most hits filed as inhibitors; DT40 Tdp1-/- hTDP1 cells, no CPT, ATP luminescence, 48 h; also: nearly all actives have a fitted effect of over 55% in size
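DT40 Tdp1-/-;hTDP1 cells, no CPT (DMSO vehicle only), 400 cells/well; compounds pin-transferred; ≥48 hr, 37 °C; CellTiter-Glo 30 min RT dark, luminescence read.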
Each line names hits and unclear results; the compound was inactive in the other large screens. Hits are enriched below; roughly 17% of the tested compounds scored in any of these assays. Unless noted, calls follow the shape of the dose curve; as a rule, active = well fitted curve in the direction sought with a large enough effect; inconclusive = small, poorly fitted or top-dose-only effect, or another doubt; inactive = no such curve, though single readings can be large; an effect the other way counts as inactive or inconclusive.

Brc1cccc(-c2nc3cccnc3nc2-c2cccc(Br)c2)c1	DT40 TDP1 CPT inconclusive, TDP1 cell noCPT 16µM (no result: TDP1 inh)
C[C@H]1CN([C@@H](C)CO)C(=O)c2cccc(NS(=O)(=O)c3cn(C)cn3)c2O[C@H]1CN(C)S(C)(=O)=O	none
CC1=C(C(=O)N(C(C)C)C(C)C)CC(CC(=O)NC2CCCCC2)C(=O)N1CCC1=CCCCC1 (centres undefined)	DT40 TDP1 CPT inconclusive, TDP1 cell noCPT 23µM (no result: TDP1 inh)
CC(C)(C)c1ccc(C(=O)Nc2ccc(O)c3c(=O)cc(-c4cccc(Cl)c4)oc23)cc1	DT40 TDP1 CPT 5.8µM, TDP1 cell noCPT 7.3µM (no result: TDP1 inh)
C=CCn1c(SCc2ccc(C(=O)OC)cc2)nnc1-c1sc(N)nc1C	none
NS(=O)(=O)c1ccc(CCNC(=O)Cn2c(=O)c3cccn3c3ccc(F)cc32)cc1	ClpP mod inconclusive
O=C(c1ccc(N2C(=O)CCC2=O)cc1)N1CCCSC1=Nc1ccccc1	TDP1 cell noCPT inconclusive (no result: TDP1 inh)
C/C(N)=C(/C#N)C(=O)COC(=O)c1cc2c(s1)CCC(C)C2 (centres undefined)	none (no result: ClpP mod)
Cc1cccc(Nc2nnc(SCC3CCCCO3)s2)c1C (centres undefined)	ClpP mod 10µM, TDP1 cell noCPT inconclusive
O=S1(=O)C=C(SCc2ccc(Cl)c(Cl)c2)Nc2ccccc21	DT40 TDP1 CPT 23µM, TDP1 cell noCPT inconclusive
COc1ccc(N/C=C(\C=C\C#N)S(=O)(=O)c2ccccc2)cc1	none (no result: TDP1 inh)
Cc1ccn2cc(-c3ccc(NS(=O)(=O)c4ccccc4)cc3)nc2c1	DT40 TDP1 CPT inconclusive, TDP1 cell noCPT 29µM
O=c1cc(-c2ccc(O)cc2)oc2c(O)c(O)c(O)c(O)c12	DT40 TDP1 CPT 23µM, TDP1 cell noCPT inconclusive (no result: TDP1 inh)
Cc1cc(C)n(-c2ccc(C(=O)N3CCN(c4ccccn4)CC3)cc2)n1	none
COc1ccc(N2C(=S)NC3c4cc(Cl)ccc4OC2(C)C3C(=O)N(C)C)cc1 (centres undefined)	DT40 TDP1 CPT 29µM, TDP1 cell noCPT inconclusive (no result: ClpP mod)
CCc1ccc(NC(=O)[C@H](C)NC(=O)C2CCN(C(=O)[C@@H](N)Cc3ccccc3)CC2)cc1	DT40 TDP1 CPT inconclusive, TDP1 cell noCPT 16µM (no result: TDP1 inh)
CCn1c(SC(C)C(=O)O)nc2sc3c(c2c1=O)CCC3 (centres undefined)	TDP1 inh 11µM
Cc1noc(C)c1-c1ccc(C(=O)Nc2cccc(NS(C)(=O)=O)c2)c2occc12	DT40 TDP1 CPT inconclusive, TDP1 cell noCPT inconclusive (no result: TDP1 inh)
CN(C(=O)CN1C(=O)/C(=C/c2ccccc2F)SC1=S)C1CCS(=O)(=O)C1 (centres undefined)	DT40 TDP1 CPT 18.4µM, TDP1 cell noCPT inconclusive
CCCc1cc(=O)[nH]c(SCC(=O)NCCC2=CCCCC2)n1	none (no result: ClpP mod)
Cc1ccc(S(=O)(=O)N2CCN(c3nc(-c4cccs4)nc4c3ncn4COC(=O)C(C)(C)C)CC2)cc1	ClpP mod inconclusive (no result: TDP1 inh)
Cc1ccc(N2CCN(/N=C/c3ccncc3)CC2)cc1	DT40 TDP1 CPT 20.6µM, TDP1 cell noCPT 18.4µM
Cc1ccccc1COc1cccc(/C=N/NC(=O)c2nnn(-c3nonc3N)c2C)c1	DT40 TDP1 CPT inconclusive
O=C(NC1C=CS(=O)(=O)C1)c1sc2ccccc2c1Cl (centres undefined)	DT40 TDP1 CPT inconclusive, TDP1 cell noCPT 23.1µM
CCO[C@@H]1OC(C(=O)NCc2nc3ccccc3[nH]2)=C[C@H](c2csc3ccccc23)[C@H]1CCCO	DT40 TDP1 CPT 23µM, TDP1 cell noCPT 23µM
CC(C)CC1(C(=O)NCC2CC2)C=CCN1C(=O)c1ccccc1 (centres undefined)	none (no result: DT40 TDP1 CPT, ClpP mod, TDP1 cell noCPT)
COc1cc(-c2nc(-c3cccc(Cl)c3)c(-c3ccccc3)[nH]2)cc(OC)c1OC	DT40 TDP1 CPT 18µM, TDP1 cell noCPT 16µM (no result: TDP1 inh)
CCc1ccc(CNC(=O)c2ccc(CSc3nc4ccncc4n3Cc3ccc(OC)cc3)cc2)cc1	DT40 TDP1 CPT 23µM, TDP1 cell noCPT inconclusive
NC(=O)C1(N2CCCCC2)CCN(C(=O)c2cc(COc3c(F)cccc3F)on2)CC1	DT40 TDP1 CPT inconclusive, TDP1 cell noCPT inconclusive (no result: TDP1 inh)
CC(=O)NC(=S)Nc1sc2c(c1C(N)=O)CCC(C)C2 (centres undefined)	none (no result: ClpP mod)
C(#Cc1ccccc1)C[N+]1(CC#Cc2cccc3ccccc23)CCCC1	DT40 TDP1 CPT 0.651µM, TDP1 cell noCPT 0.058µM
CCn1nc(NC(=O)c2ccncc2)c2cc3cccc(C)c3nc21	none
COc1cccc(C2Nc3c(F)cc(Br)cc3C3C=CCC32)c1OC (centres undefined)	DT40 TDP1 CPT 16µM, TDP1 cell noCPT 18µM
CCOC(=O)c1cc(-c2ccccc2)n(CC(=O)Nc2ccc(OCC)cc2)c1C	DT40 TDP1 CPT inconclusive, TDP1 cell noCPT inconclusive
CN1CCN(CCCNC(=O)Cn2nc(-c3ccccc3)ccc2=O)CC1	none
COc1ccccc1N=CC1=C(O)CC(c2ccccc2)CC1=O (centres undefined)	DT40 TDP1 CPT 5.2µM, TDP1 cell noCPT 9.2µM (no result: ClpP mod)
Cc1ccc2oc(C(=O)Nc3ccc(S(=O)(=O)Nc4ncccn4)cc3)cc(=O)c2c1	none
COC(=O)CCNC(=O)Cc1c(C)n(C(=O)c2ccc(Cl)cc2)c2ccc(OC)cc12	DT40 TDP1 CPT inconclusive, TDP1 cell noCPT inconclusive (no result: ClpP mod)
Cc1cc2c(s1)c1cnn(Cc3cccc(Cl)c3)c(=O)c1n2C	none (no result: DT40 TDP1 CPT, ClpP mod, TDP1 cell noCPT)
COc1ccccc1NS(=O)(=O)c1cccc(NC(=O)NCCCl)c1	DT40 TDP1 CPT 20.6µM, TDP1 cell noCPT inconclusive
Cc1ccc2nc(Cl)c(/C=N/n3c(C)nnc3C)cc2c1	DT40 TDP1 CPT inconclusive, TDP1 cell noCPT 20.6µM
COc1cc(NC(=O)C2CCCCC2)c(OC)cc1NC(=O)CN1CCCCC1	DT40 TDP1 CPT inconclusive, TDP1 cell noCPT 16.4µM
O=C(c1ccoc1)N1CCOc2ccc(CN3CCC(Oc4cccnc4)CC3)cc2C1	none (no result: TDP1 inh, ClpP mod)
Cc1ccc(C)c(OCC(O)CN2CCN(CCN3C(=O)c4cccc5cccc(c45)C3=O)CC2)c1 (centres undefined)	DT40 TDP1 CPT 16.4µM, ClpP mod inconclusive, TDP1 cell noCPT 18.4µM
Cc1ccc(C(=O)c2cnc3cc4c(cc3c2S(=O)(=O)c2ccccc2)OCCO4)cc1	DT40 TDP1 CPT 18µM, TDP1 cell noCPT 23µM
CC1CCN(c2nc(-c3cccnc3)nc3scc(-c4ccccc4)c23)CC1	DT40 TDP1 CPT inconclusive, ClpP mod inconclusive
O=C(NC(c1ccccc1)c1ccsc1)C1CCN(CCOc2ccc(Cl)cc2Cl)CC1 (centres undefined)	DT40 TDP1 CPT inconclusive, TDP1 cell noCPT inconclusive (no result: TDP1 inh)
COc1cccc(OCc2nc3ccccc3n2CCOc2ccc(C)cc2)c1	DT40 TDP1 CPT 23.1µM, TDP1 cell noCPT 16.4µM
Cc1ccc(Cc2c(-c3ccccc3)nc3ccc(Br)cn23)cc1	DT40 TDP1 CPT inconclusive, TDP1 cell noCPT inconclusive (no result: TDP1 inh)
COc1ccc(NC(=O)CN(C)C(=O)c2ccc(N3CCCCC3)c([N+](=O)[O-])c2)cc1	DT40 TDP1 CPT inconclusive, TDP1 cell noCPT 14.6µM
